DT40 TDP1 no CPT – qHTS for Inhibitors of human tyrosyl-DNA phosphodiesterase 1 (TDP1): qHTS in cells in absence of CPT. DT40 Tdp1-/- hTDP1 cells, no CPT, ATP luminescence, 48 h. Potency, µM (titrated, usually from 46.2 µM), for inactives: top-dose activity change, negative = growth inhibition, actives largely listed as inhibitors. 420,000 compounds, 15% hits; also: % is scaled to controls: 0 for no effect and ±100 for the full control effect; nearly all actives have a fitted effect of over 55% in size
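Chicken DT40 Tdp1-/- cells stably complemented with human TDP1 were seeded at 400 cells/well with DMSO in place of 20 nM camptothecin. After compound pinning, cells grew at least 48 hr at 37 °C; viability read by CellTiter-Glo luminescence.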
TGFb SMAD3 inh – TGF-b pathway inhibition; 410,000 compounds, 1.2% hits; HepG2 CAGA-GFP TGF-b/SMAD3 reporter, GFP fluorescence, 18 h; TGF-beta stimulated, 500 pg/mL final; Potency, µM (top dose mostly 46.1 µM), for the others: at the highest dose activity, negative = inhibition, usual class: inhibitors; also: % is scaled to controls: 0 for no effect and ±100 for the full control effect; nearly all actives have a fitted effect of over 65% in size
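Cell-based qHTS in HEPG2 carrying a CAGA-GFP Smad reporter; compounds added before 500 pg/mL final TGF-beta, 18 h incubation at 37 degrees C, GFP fluorescence quantified per cell by imaging cytometry.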
HT1080-NT tox – kills 2HG-producing HT-1080-NT fibrosarcoma cells; Potency, µM (titrated, usually from 46.1 µM), inactives show top-dose activity, negative = less viability, usual class: cytotoxic; HT-1080-NT fibrosarcoma viability, CellTiter-Glo ATP luminescence, 48 h; 360,000 compounds, 1.6% hits;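 also: NT is the 2HG producing partner of a matched IDH1 knockdown line; 0% = DMSO-treated cells and -100% = media-only wells without cells; nearly all actives have a fitted effect of over 55% in size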
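Viability by CellTiter-Glo luminescence after 48 h compound exposure at 37C of HT-1080-NT cells (750/well, RPMI, 5% FBS). % activity scaled between DMSO wells and medium-only wells, then curve-fitted and categorized by curve class.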
HT1080 IDH1KD tx – HT-1080 IDH1 knockdown cell toxicity (counter line) | HT-1080 IDH1 knockdown viability, ATP luminescence, 48 h | Potency, µM (top dose mostly 46.1 µM), without a hit: at the highest dose activity, negative = toxicity, usual class: cytotoxic | 360,000 compounds, 2% hits | AID 686971;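 also: 0% = DMSO wells and -100% = cell-free medium wells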
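Viability of IDH1-knockdown HT-1080 fibrosarcoma cells was assessed by CellTiter-Glo after 48 h at 37 °C with titrated compound; concentration-effect curves were classified by fit quality and response size.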
DT40 TDP1 CPT – growth inhibition of DT40 Tdp1-/-;hTDP1 cells with camptothecin (screen for TDP1 inhibitors) | chicken DT40 Tdp1-/-;hTDP1 cells + 20 nM CPT, ATP luminescence, 48 h | Potency, µM (doses to about 46.2 µM), for the others: top-dose activity change, negative = growth inhibition, actives largely listed as inhibitors | 420,000 compounds, 12% hits; also: % is scaled to controls: 0 for no effect and ±100 for the full control effect; nearly all actives have a fitted effect of over 55% in size
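Cell growth measured by CellTiter-Glo luminescence after a minimum 48 h, 37 C compound exposure with 20 nM CPT in Tdp1-knockout DT40 cells stably expressing hTDP1, seeded 400/well; qHTS titration format.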
HepG2 viability – counter-screen for TGF-b inhibitors: cytotoxicity in HepG2 cells. HepG2 CAGA-GFP viability, ATP luminescence, 18 h. Potency, µM (doses to about 46.1 µM), inactives show at the highest dose activity change, negative = cytotoxicity, usual class: cytotoxic. 410,000 compounds, 0.76% hits
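HepG2 CAGA-GFP cells (1000/well, DMEM with 1% FBS) received compound, then TGF-beta at 500 pg/mL final, and were incubated 18 hours at 37 degrees C. Viability was read by CellTiter-Glo luminescence. Media-only wells were set as complete cell-killing and DMSO as no toxicity.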
* marks the source's active call; other numbers are inactive results; ? = inconclusive; · = no result shown; ! = not confirmed by another sample; [ ] = remark or other dose. Sampled rows, rich in hits. Any-hit rate of the full collection: about 17%. Calls follow the shape of the dose curve; as a rule, active = well fitted curve in the direction sought with a large enough effect; inconclusive = small, poorly fitted or top-dose-only effect, or another doubt; inactive = no such curve, though single readings can be large; an effect the other way counts as inactive or inconclusive. Potency is read from the fitted curve at half-maximal effect.

SMILES	DT40 TDP1 no CPT	TGFb SMAD3 inh	HT1080-NT tox	HT1080 IDH1KD tx	DT40 TDP1 CPT	HepG2 viability
CCOc1ccc(-c2nnc(SCC(=O)NCc3ccccc3Cl)o2)cc1	-28%	5%	·	·	-24%	6%
COc1cccc(NC(=O)C(NCC2CCCCC2)c2ccccc2)c1 (stereo not drawn)	-32%	15%	1%	0%	-18%	-43%
CCOc1cccc(C(=O)N(Cc2ccc(C(C)C)cc2)C2CCS(=O)(=O)C2)c1 (stereo not drawn)	?	9%	·	·	21µM*	2%
COc1ccccc1CNC(=O)c1cccn1-c1nnc(N2CCCCC2)s1	-29%	0%	·	·	-30%	-38%
Cc1cc(O)c(C(C)C)cc1N=Cc1ccc([N+](=O)[O-])cc1	16µM*	?	0%	0%	7.3µM*	-12%
CC(C)CCNC(=O)COc1ccc(C(=O)c2ccccc2)cc1	?	-20%	?	-20%	18µM*	-10%
COc1ccc(/C=C/C(=O)NC(=S)NNC(=O)c2c(-c3ccccc3)noc2C)cc1	26µM*	-1%	-13%	?	?	1%
Cc1ccnc(SCC(=O)Nc2c(C)n(C)n(-c3ccccc3)c2=O)n1	-6%	-32%	-2%	0%	3%	7%
CCOC(=O)C1CCCN(C(=O)c2ccc(NC(=O)c3nsc4ccccc34)cc2)C1 (stereo not drawn)	16µM*	-44%	·	·	?	-14%
O=C(Cn1c(CO)nc2ccccc21)NCc1ccc2c(c1)OCO2	-15%	9%	15%	0%	-9%	22%
CCN=c1scc(C)n1/N=C/c1cc(Br)c(O)c(Br)c1	?	-15%	?	?	?	-19%
Cc1ccc(C)c(NC(=O)c2cccc(Oc3ccc([N+](=O)[O-])cc3Cl)c2)c1	16µM*	?	-5%	-4%	?	-6%
COc1ccc2[nH]cc(CCNc3nc(-c4cccnc4)nc4ccccc34)c2c1	?	·	·	·	23µM*	·
O=C(Nc1ccccc1)c1cccc(S(=O)(=O)N2CCCCC2)c1	8%	-13%	-2%	1%	-26%	3%
CCOc1ccc(NC(=O)CN(C)C(=O)c2ccccc2OCCOc2ccccc2)cc1OCC	8.2µM*	0%	-6%	-9%	?	7%
CCCNC(=O)c1ccc2c(=O)c(O)c(-c3ccc(C)cc3)[nH]c2c1	?	?	-19%	-27%	?	-15%
O=C(c1ccccn1)N(Cc1ccco1)C1(C(=O)Nc2ccc(Br)cc2)CCCCC1	23µM*	?	-13%	-23%	16µM*	-28%
Cc1cccc(C(=O)c2cnc3ccccc3c2-c2ccccc2)c1	26µM*	?	-1%	-1%	15µM*	-42%
CC(Oc1ccccc1)C(=O)Nc1c(C(=O)Nc2cccc(F)c2)oc2ccccc12 (stereo not drawn)	?	16%	·	·	?	12%
O=C(Nc1ccc([N+](=O)[O-])cc1Cl)c1cccc([N+](=O)[O-])c1	-29%	5%	15%	8%	-17%	-13%
Cc1cc(C(=O)N/N=C/c2cccc(OC(=O)c3cccc(Br)c3)c2)n[nH]1	-2%	-6%	-3%	1%	-7%	-5%
Cc1ccccc1NS(=O)(=O)c1ccc(C(=O)NCc2ccccc2CN2CCCC2)cc1	23µM*	0%	-8%	-18%	?	-34%
CCc1ccccc1NC(=O)c1nn(-c2ccc(C)cc2)c(=O)c2c1c1ccccc1n2C	-5%	-10%	·	·	-7%	-60%
Cc1onc(-c2ccccc2)c1C(=O)Nc1ccccc1N1CCOCC1	?	?	0%	1%	?	-2%
COc1ccc(C(=O)NCc2nnc(SCC(=O)Nc3ccccc3)n2-c2ccccc2)cc1	-23%	-14%	·	·	?	6%
SMILES	DT40 TDP1 no CPT	TGFb SMAD3 inh	HT1080-NT tox	HT1080 IDH1KD tx	DT40 TDP1 CPT	HepG2 viability
COc1ccc(-n2ncc(C(=O)N3CCN(c4ccccn4)CC3)c2C2CCN(C(=O)OC(C)(C)C)CC2)cc1	21µM*	11%	·	·	?	9%
CC(C)(C)OC(=O)N1CCC(c2c(C(=O)NCc3cccc(Cl)c3)cnn2-c2ccc(F)cc2)CC1	13µM*	1%	·	·	?	3%
COc1cc(CN2CCc3ccc(NC(=O)CCc4ccccc4OC)cc3C2)ccc1O	?	-11%	?	-27%	?	-28%
Nc1nc(SCC(=O)Nc2ncc(Cl)cc2Cl)n[nH]1	-21%	-6%	6%	11%	-7%	2%
COc1ccc(C2Nc3ccccc3C(=O)N2Cc2ccccc2)cc1COc1ccccn1 (stereo not drawn)	-20%	-20%	7%	-18%	?	-3%
Cc1cc[n+](CC(=O)c2ccc3c(c2)OCCO3)cc1	-6%	0%	-5%	11%	31%	-5%
COc1ccc(CNCCC2(Cc3ccccc3)CC(C)N(C)CC2C)cc1OC (stereo not drawn)	15µM*	-2%	-26%	?	?	-45%
Cc1cnc(NC(=O)Cc2c[nH]c3ccccc23)s1	-12%	-3%	-13%	?	-9%	-16%
Cc1cc(OCC(=O)Nc2ccncc2)cc(C)c1Br	?	-2%	-23%	10µM*	?	-1%
CN1CCN(C(CNC(=O)c2cccc(F)c2)c2ccc3c(c2)OCO3)CC1 (stereo not drawn)	-4%	-4%	·	·	-11%	-19%
COc1ccc(CN2CC[C@H]3C=CC[C@@H](C(=O)NC4CCCCC4)[C@H]3C2=O)cc1OC	-21%	0%	·	·	-23%	56%
CCCn1c(SCC(=O)Nc2nc(-c3ccc(OC)cc3)cs2)nc2c1c(=O)n(C)c(=O)n2C	?	1%	-1%	-2%	?	-2%
COC(=O)[C@@]12C[C@@H](CC(=O)NCCC(C)C)C(=O)N(Cc3cccc4ccccc34)C1=CCC(C)(C)C2	21µM*	·	?	?	?	·
C=CC[C@H](CC(=O)N[C@H](CO)Cc1ccccc1)C(=O)N[C@@H](COC(=O)[C@H](CC=C)CC(=O)OC(C)(C)C)Cc1c[nH]c2ccccc12	23µM*	?	?	?	21µM*	-25%
CCc1cc(=O)n2c([nH]c3ccccc32)c1C#N	?	8%	-12%	-2%	?	-46%
O=[N+]([O-])c1ccc(N2CCN(S(=O)(=O)c3ccc(Cl)c(Cl)c3)CC2)cc1NCCN1CCOCC1	8.2µM*	-1%	-3%	-1%	?	-2%
CC1CCCN(C(=O)Cn2nnc(-c3ccccc3F)n2)C1 (stereo not drawn)	26%	4%	8%	9%	-13%	11%
Cc1ccc([C@H]2N[C@]3(CCCN(Cc4ccco4)C3=O)[C@H]3C(=O)N(Cc4ccccc4)C(=O)[C@@H]23)cc1	?	-1%	0%	12%	-16%	-15%
